Rows were chosen to be rich in hits. Some 0.93% of all compounds tested hit in one or more screens of this group.
RPL19A-GFP yeast – RPL19A-GFP expression modulators in yeast, primary screen, cell-based, S. cerevisiae, multiplex flow cytometry, MLPCN; percent response vs DMSO, % at 10 µM; S. cerevisiae RPL19A-GFP strain, 3 h; hits give low values; actives 0.3% (n = 330,000);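 active means percent response vs DMSO below 50%; inconclusive means fewer than 70 events counted for the yeast strain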;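 further: median channel GFP fluorescence of the barcoded RPL19A-GFP strain; lower means less RPL19A-GFP as with rapamycin TOR inhibition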
LAP4-GFP MLPCN – modulators of LAP4-GFP expression in yeast, primary screen, S. cerevisiae, multiplex flow cytometry, MLPCN library | AID 2023, 2009 | actives 0.34% (n = 320,000) | GFP response vs DMSO, % at 10 µM | 3 h; median GFP as percent of DMSO wells;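 active means GFP response vs DMSO above a set limit, about the screen mean plus 3 SD, cut at about 150% in these data; inconclusive means under 70 cell events counted for the yeast strain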
AGP1 TOR yeast – modulators of AGP1-GFP expression in yeast TOR pathway, primary screen, cell-based, multiplex flow cytometry, S. cerevisiae, MLPCN library; 3 h; GFP as percent of DMSO wells; GFP response vs DMSO, % at 10 µM; actives 0.02% (n = 320,000);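 active means GFP response relative to DMSO above a set limit, near screen average plus 3 SD, cut at about 150% in these data; inconclusive means fewer than 70 cells counted for the yeast strain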;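 further: median GFP channel fluorescence of the gated AGP1 strain per well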
MEP2-GFP yeast – modulators of MEP2-GFP levels in yeast, primary screen, S. cerevisiae, multiplex flow cytometry, MLPCN library. AID 2016, 2009. GFP response vs DMSO, % at 10 µM. S. cerevisiae MEP2-GFP strain, 3 h; 100% = DMSO control level. actives 0.51% (n = 330,000);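 active means GFP response versus DMSO above a set limit, roughly screen mean plus 3 SD, cut at about 180% in these data; inconclusive means fewer than 70 cells counted for a yeast strain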;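 further: median GFP fluorescence of the barcode-gated MEP2-GFP cells per well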
CIT2-GFP yeast – modulators of CIT2-GFP expression in yeast, primary screen, S. cerevisiae, GFP fusion, multiplex flow cytometry, MLPCN library. S. cerevisiae CIT2-GFP strain, 3 h; 100 means same as DMSO wells. GFP response vs DMSO, % at 10 µM. actives 0.065% (n = 320,000). AID 2029, 2009;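 active means GFP response relative to DMSO above a set limit, near the screen mean plus 3 SD, cut at about 150% in these data; inconclusive means Fewer than 70 cells measured for a yeast strain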;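 further: ratio of well median GFP fluorescence to mean of DMSO wells on the plate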
LAP4-GFP pick2 – LAP4-GFP expression modulators in yeast, confirmation, cell-based, second cherry pick, flow cytometry. S. cerevisiae LAP4-GFP strain, 3 h. shares compounds with LAP4-GFP MLPCN. actives 20% (n = 590). GFP response vs DMSO, % at 10 µM. AID 2621, 2010;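 active means GFP signal as percent of the solvent control above about 150%, meaning raised reporter expression, limit read from the data; inconclusive means fewer than 70 cells counted in the well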
MEP2-GFP pick2 – modulators of MEP2-GFP levels in yeast, confirmation, S. cerevisiae, flow cytometry GFP, second cherry picks. shares compounds with LAP4-GFP MLPCN. AID 2622, 2010. S. cerevisiae MEP2-GFP strain, 3 h. actives 10% (n = 590). GFP response vs DMSO, % at 10 µM;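 active means GFP signal above 150% of the solvent control wells, that is a rise of more than half; inconclusive means fewer than 70 yeast cells counted in the well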;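 further: median channel GFP fluorescence of all gated yeast cells per well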
RPL19A-GFP pick2 – RPL19A-GFP modulators in TOR pathway yeast, confirmation, cell-based, S. cerevisiae, flow cytometry, second cherry pick; shares compounds with LAP4-GFP MLPCN; S. cerevisiae RPL19A-GFP strain, 3 h; hits give low values; 100% means same as DMSO wells; GFP response vs DMSO, % at 10 µM; actives 3% (n = 590);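 active means under 65% GFP response relative to DMSO; inconclusive means yeast strain with under 70 measured events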;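 further: median GFP channel fluorescence per well over the all cells gate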
CIT2-GFP pick2 – modulators of CIT2-GFP expression in yeast, confirmation, flow cytometry, second cherry pick, single plex; shares compounds with LAP4-GFP MLPCN; S. cerevisiae CIT2-GFP strain, 3 h; DMSO control wells read 100%; GFP response vs DMSO, % at 10 µM; actives 8% (n = 590);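 active means GFP response vs DMSO above about 150%, limit read from the data; inconclusive means fewer than 70 events counted for a yeast strain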;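 further: median green fluorescence per well over all gated yeast cells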
AGP1 GFP CP2 – AGP1-GFP expression modulators, hit retest, confirmation, cell-based, flow cytometry, S. cerevisiae, cherry pick set 2. shares compounds with LAP4-GFP MLPCN. S. cerevisiae AGP1-GFP strain, 3 h. percent response vs DMSO, % at 10 µM. 590 tested, under 10 active. AID 2643, 2010;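 active means over 150 percent of DMSO response; inconclusive means yeast strain measured with under 70 events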;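 further: median GFP channel fluorescence over all cells without mother daughter split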
Yeast autofluor – compound autofluorescence in yeast s288c, dose response, artefact control for yeast TOR pathway GFP screen, s288c strain; S. cerevisiae s288c, 520 nm autofluorescence, flow cytometry, 3 h; hits give high values; zero means same as solvent-only cells; 610 tested, under 10 active; shares compounds with LAP4-GFP MLPCN; fluorescence change (kMESF span) at 33 µM;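 active means fluorescence span over the dose series, or activity score, above about 33, limit read from the data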
s288c autofl DR – autofluorescence of compounds in yeast s288c, dose response, artefact control for yeast TOR pathway GFP screen, primary hits, KU SAR, s288c parental; S. cerevisiae s288c parental, compound autofluorescence, flow cytometry, 3 h; 110 tested, under 10 active; AID 488829, 2010; shares compounds with LAP4-GFP MLPCN; fluorescence change (span) at 33 µM;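 active means fluorescence change span, or the activity score built from it, above 25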
TORC1 bypass – wild-type yeast growth inhibition sparing TORC1 bypass cells, mechanism study for yeast TOR pathway GFP screen, BY4741 wild type, TORC1 bypass strain; shares compounds with LAP4-GFP MLPCN; S. cerevisiae BY4741 spot growth rating, 48-72 h; hits give low values; growth rating (0-3) at 30 µM; 120 tested, under 10 active;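 active means growth rating at most 1 for wild type yeast while the TORC1 bypass strain still grows fully, rated 3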
Large screens that a line does not name were inactive (follow-up assays come after a bar, where shown); [ ] = another dose, or the depositor's remark.

CC1(C)OC(C(O)(c2ccccc2)c2ccccc2)[C@@H](C(O)(c2ccccc2)c2ccccc2)O1 (some centres undefined)	none
CCCOC(=O)c1ccc(NC(=O)c2cc(=O)[nH]c3ccccc23)cc1	none
Cc1ccc(NC(=O)Nc2cc(C)on2)cc1	none
Cc1ccc(C)c(NC(=O)COC(=O)CCCN=C2NS(=O)(=O)c3ccccc32)c1	none
O=C(O)C1Sc2[nH]c(=O)sc2C2c3cc(Br)ccc3OC(=O)C12 (centres undefined)	LAP4-GFP MLPCN 151 | Yeast autofluor inactive
CCc1ccc(CN(C)C(=O)C2CCC(=O)N(Cc3ccccn3)C2)cc1 (centres undefined)	none
C=C(C)[C@@H]1CCC2(C(=O)O)CC[C@]3(C)[C@H](CC[C@@H]4[C@@]5(C)CCC(=O)C(C)(C)[C@@H]5CC[C@]43C)[C@@H]12 (some centres undefined)	none
COc1ccc2c(c1)c(/C=C/c1cc[n+](C)cc1)cn2C	MEP2-GFP yeast 214.1, CIT2-GFP yeast 196.0 | Yeast autofluor inactive
CC[n+]1ccc(/C=C/c2c[nH]c3ccccc23)cc1	none
O=C(CC1C(=O)NCCN1C(=O)c1ccc([N+](=O)[O-])cc1)Nc1ccc(F)cc1 (centres undefined)	none
Nc1nc(NCc2ccccc2)nc(Nc2cccc(F)c2)c1[N+](=O)[O-]	none | s288c autofl DR inactive | TORC1 bypass inactive
CCN1CC(c2ccccc2)C(c2ccc(Cl)cc2)=N1 (centres undefined)	none
CCCN(CC(=O)Nc1ccccc1C)C(=O)c1sc2ccccc2c1Cl	none
CCC(=O)OC1(C)C(=O)C2=COC(c3ccc(OC)cc3)=CC2=C(Br)C1=O (centres undefined)	none
COc1ccccc1C(=O)Nc1ccc(C(=O)Nc2ccccc2C(=O)O)cc1	none
CC1=C/C(=N\OS(=O)(=O)c2ccccc2)C(C)=CC1=O	LAP4-GFP MLPCN 234.2 | Yeast autofluor inactive
COc1cc(/C=N/Nc2nc(C)cc(=O)[nH]2)ccc1OC(=O)c1cccnc1	none
Cc1ccc(/C=C2/SC(=S)N(C3CCCCC3)C2=O)o1	LAP4-GFP MLPCN 158.3 | Yeast autofluor inactive
COc1cccc(Nc2nc(N)c([N+](=O)[O-])c(Nc3cccc(F)c3)n2)c1	none (no result: RPL19A-GFP yeast, LAP4-GFP MLPCN, AGP1 TOR yeast, MEP2-GFP yeast, CIT2-GFP yeast) | s288c autofl DR inactive | TORC1 bypass inactive
O=C(CC(=O)NN=C1CCCCCC1)NCc1cccnc1	none
C[C@@H](NC(=O)[C@@H]1Cc2ccccc2CN1C(=O)OC(C)(C)C)C(=O)NC1CCCC1	none
COc1ccc(C(=O)/C=C2/C(=O)Nc3ccccc32)c(OC)c1	none | Yeast autofluor inactive
Cc1cc(C(=O)COC(=O)c2ccc[nH]c2=O)c(C)n1-c1ccccc1F	none | LAP4-GFP pick2 155 | MEP2-GFP pick2 inactive | RPL19A-GFP pick2 inactive | CIT2-GFP pick2 inactive | AGP1 GFP CP2 inactive | Yeast autofluor inactive | s288c autofl DR inactive | TORC1 bypass inactive
C=C1SC(Nc2c(C)cccc2C)=NC12CCCCC2	MEP2-GFP yeast 651.0[may fluoresce violet], CIT2-GFP yeast inconclusive
Nc1nc(NC2CCCCC2)nc(Nc2cccc(F)c2)c1[N+](=O)[O-]	none (no result: RPL19A-GFP yeast, LAP4-GFP MLPCN, AGP1 TOR yeast, MEP2-GFP yeast, CIT2-GFP yeast) | s288c autofl DR inactive | TORC1 bypass inactive
CCNc1nc(NCC)n2c(SCC(=O)NC34CC5CC(CC(C5)C3)C4)nnc2n1	none
COc1ccc(N2C(=O)C(Cl)=C(Nc3ccc(OC)cc3OC)C2=O)cc1	none
O=C1Nc2ccccc2/C1=C/C(=O)c1cccs1	AGP1 TOR yeast inconclusive, CIT2-GFP yeast inconclusive
COCc1c(C(=O)Nc2cccc(S(=O)(=O)N3CCCCC3)c2)oc2ccccc12	none
CCN=C1S/C(=C\c2ccc(N3CCOCC3)cc2C)C(=O)N1CC	none
Cn1c(=O)c2c(O)c([N+](=O)[O-])c(=O)n(C)c2n(C)c1=O	none
COC(=O)C1=C(C)N(CCc2ccccc2)C(=O)C1	RPL19A-GFP yeast 43.7[may fluoresce violet], AGP1 TOR yeast inconclusive, MEP2-GFP yeast 189.3[may fluoresce violet], CIT2-GFP yeast inconclusive
C=CCOc1ccc(/C=C/C(=O)OCC(=O)N2CCC(c3ccccc3)=N2)cc1	LAP4-GFP MLPCN 169.7, CIT2-GFP yeast 171.2 | LAP4-GFP pick2 inactive | MEP2-GFP pick2 inactive | RPL19A-GFP pick2 inactive | CIT2-GFP pick2 inactive | AGP1 GFP CP2 inactive
Cc1ccc(/C=C/C(=O)c2ccccc(=O)c2O)c(C)c1	MEP2-GFP yeast 181 | Yeast autofluor inactive
CCN(C(=O)c1ccnn1C)c1ccccc1	none
Cc1cc(Nc2ccccc2)nc(NCc2ccccc2)n1	none
COc1ccc(/C=N/NC(=O)c2cc3c(ccc4ccccc43)o2)cc1OC	none
CCOc1ccc(N2C(=O)C(Cl)=C(Nc3ccccc3O)C2=O)cc1	none | Yeast autofluor inactive
